Source: PubChem BioAssay
KCNQ2 pot: KCNQ2 (rat) channel potentiation; B-score at 10 µM; hit rate 0.54% among 310,000; CHO-K1 KCNQ2, FluxOR thallium flux fluorescence; hits give high values; O88943;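 active means fluorescence ratio B-score at least 3 SD of library B-scores, with initial fluorescence B-score within 3 of them, cut at about 5.3 in these data; same plate scores as AID 2156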;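 further: B-score of peak minus minimum over baseline fluorescence ratio after K+ and Tl+ stimulus; positive B-score means potentiation of KCNQ2 with more thallium influx and brighter signal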
KCNQ2 inh: KCNQ2 (rat) channel inhibition; AID 2156; hit rate 1.1% among 310,000; B-score at 10 µM; CHO-K1 KCNQ2, FluxOR thallium flux, 20 min; hits give low values; O88943;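 active means fluorescence ratio B-score at most minus 3 library SDs, with starting brightness B-score within 2 library SDs, cut at about -5.5 in these data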
Kir21 confirm: confirmation of mouse Kir2.1 potassium channel inhibitors; Kir2.1-expressing cells, FluxOR thallium flux fluorescence; hits give low values; hit rate 41% among 2,300; shares compounds with KCNQ2 pot; Tl flux remaining, % of negative control (hits give low values), % at 10 µM;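 active means Primary-screen hit whose thallium flux fell at least 3 control SD below untreated wells in both duplicates, with normal baseline fluorescence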
HEK293 Tl flux: counter-screen for Kir2.1 inhibitors: effect in parental HEK293 cells; FluxOR signal as % of negative control (100 = no effect), % at 10 µM; shares compounds with KCNQ2 pot; hit rate 19% among 2,300; FluxOR thallium flux fluorescence; 0% = unstimulated blank wells;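 active means dye signal at least 3 control SD above or below untreated wells in both duplicates, raw fluorescence within 3, either direction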;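 further: percent is based on the flux ratio of peak minus minimum fluorescence over baseline F0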
CHO-K1 ctr: alters thallium flux in parental CHO-K1 cells, KCNQ2 counter-screen. shares compounds with KCNQ2 pot. FluxOR thallium flux fluorescence; zero = vehicle mean+3SD, 100% = vehicle-minus-blank window. activity increase over 3SD of controls, % at 10 µM. hit rate 43% among 1,200. AID 2282;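 active means signal rise of at least 3 SD above the untreated control mean, in both duplicate wells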;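 further: counter screen of KCNQ2 potentiator hits so any rise reflects channel-independent effects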
KCNQ1 sel pot: human KCNQ1 counter-target activity of KCNQ2 potentiators. hit rate 28% among 1,200. activation over 3SD threshold, % at 10 µM. CHO KCNQ1 stable, FluxOR thallium flux fluorescence; beyond 3SD, as % of vehicle-control signal. shares compounds with KCNQ2 pot. AID 2283;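 active means fluorescence ratio rise of at least 3 SD of vehicle wells above their mean, in both replicate wells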
KCNQ2 pot conf: confirmation of rat KCNQ2 potassium channel potentiators | shares compounds with KCNQ2 pot | CHO-KCNQ2 cells, FluxOR thallium flux fluorescence | potentiation, less the hit threshold, % at 10 µM | hit rate 68% among 1,200 | AID 2287;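 active means fluorescence ratio rising 3 SD or more over the vehicle control mean in both replicates, plus primary screen hit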;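 further: peak minus minimum thallium fluorescence divided by baseline after K/Tl stimulus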
Kir21 spec: selectivity of KCNQ2 potentiators: effect on mouse Kir2.1; shares compounds with KCNQ2 pot; HEK293 Kir2.1, FluxOR thallium flux fluorescence; activity over 3SD threshold, % at 10 µM; hit rate 2% among 1,200; AID 2345;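 active means fluorescence ratio rise of at least 3 SD above the vehicle-control mean, seen in both replicates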
KCNQ2 W236L MoA: KCNQ2 potentiators acting on retigabine-insensitive rat KCNQ2 W236L mutant; shares compounds with KCNQ2 pot; CHO KCNQ2-W236L, automated patch clamp current; current increase over 3SD of negative controls (%), hits give high values, % at 25 µM; hit rate 10% among 940;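 active means current increase at least 3 SD of the untreated controls above them in both duplicate recordings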
Target sequence (O88943 whole entry W236L, looked up): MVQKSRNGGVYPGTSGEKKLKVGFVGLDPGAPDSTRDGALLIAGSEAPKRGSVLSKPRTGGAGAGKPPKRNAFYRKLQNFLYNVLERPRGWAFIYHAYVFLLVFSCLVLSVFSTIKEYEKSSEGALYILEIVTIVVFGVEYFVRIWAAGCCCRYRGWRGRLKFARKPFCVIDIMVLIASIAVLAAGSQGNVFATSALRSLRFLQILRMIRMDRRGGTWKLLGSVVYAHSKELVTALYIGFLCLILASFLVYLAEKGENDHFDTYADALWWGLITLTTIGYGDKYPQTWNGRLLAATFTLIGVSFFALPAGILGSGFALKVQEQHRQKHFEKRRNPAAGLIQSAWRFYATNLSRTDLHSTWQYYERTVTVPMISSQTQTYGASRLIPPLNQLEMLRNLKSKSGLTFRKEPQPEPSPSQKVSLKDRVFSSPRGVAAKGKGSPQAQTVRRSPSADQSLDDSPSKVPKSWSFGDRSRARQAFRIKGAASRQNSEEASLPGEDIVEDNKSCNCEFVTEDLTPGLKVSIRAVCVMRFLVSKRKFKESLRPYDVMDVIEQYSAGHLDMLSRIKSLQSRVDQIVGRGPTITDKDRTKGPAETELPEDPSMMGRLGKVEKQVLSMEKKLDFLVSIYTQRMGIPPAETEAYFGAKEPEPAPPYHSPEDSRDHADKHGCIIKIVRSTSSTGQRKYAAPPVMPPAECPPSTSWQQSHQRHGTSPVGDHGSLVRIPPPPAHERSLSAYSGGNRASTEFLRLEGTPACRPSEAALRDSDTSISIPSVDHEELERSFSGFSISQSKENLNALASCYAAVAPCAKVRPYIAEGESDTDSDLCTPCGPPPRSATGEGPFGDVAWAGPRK
Of the large screens only hits and unclear results are named; the others gave an inactive call (follow-up assays come after a bar, where shown). Hits are enriched below; roughly 1.6% of the tested compounds scored in any of these assays.

O=C(O)c1cc2ncc(CCO)cn2n1	none (no result: KCNQ2 pot)
COc1ccc(-c2csc(NC(=O)c3ccccc3Br)c2C(=O)O)cc1	none
CCOc1cc(N2CCOCC2)c(OCC)cc1NC(=O)CC12CC3CC(CC(C3)C1)C2	KCNQ2 pot 23 | Kir21 confirm inactive | HEK293 Tl flux inactive | CHO-K1 ctr inactive | KCNQ1 sel pot inactive | KCNQ2 pot conf 113 | Kir21 spec inactive | KCNQ2 W236L MoA 0.7%
O=C1/C(=C/c2ccc(Cl)cc2)NC(=S)N1Cc1cccnc1	none (no result: KCNQ2 pot)
CC(C)C[C@H](N)c1nnc(S(=O)(=O)Cc2cccc(F)c2)o1	none (no result: KCNQ2 pot) | Kir21 confirm 72% | HEK293 Tl flux inactive
Cc1ncc(N=Nc2ccc(F)cc2)c(-c2ccc(Cl)cc2)n1	none
COc1ccccc1-c1c(C)oc2cc(OC(=O)c3ccco3)ccc2c1=O	none | Kir21 confirm 70% | HEK293 Tl flux inactive
CC(C)c1nc2sc3c(=O)[nH]c(=S)[nH]c3c2c2c1CCCC2	KCNQ2 pot 9 | Kir21 confirm inactive | HEK293 Tl flux 132% | CHO-K1 ctr inactive | KCNQ1 sel pot inactive | KCNQ2 pot conf inactive | Kir21 spec inactive
O=C1CCCC(O)=C1Sc1ccccc1C(=O)O	none (no result: KCNQ2 pot)
CCOc1cccc(/C=N/Nc2nc(N3CCCC3)nc(N3CCCC3)n2)c1O	none
CCC1=NN(C(=O)COc2ccccc2C)C(O)(c2ccncc2)C1 (configuration not stated)	none (no result: KCNQ2 pot)
CCn1ncc([N+](=O)[O-])c1C(=O)Nc1nc2cccc(C)c2s1	none
COc1cccc(CNC(=O)CCC2CCCN(C(=O)c3ccoc3)C2)c1 (configuration not stated)	none
CCC(C)c1ccccc1NC(=S)NC(=O)c1ccco1 (configuration not stated)	KCNQ2 pot 12 | Kir21 confirm inactive | HEK293 Tl flux 383% | CHO-K1 ctr inactive | KCNQ1 sel pot 68 | KCNQ2 pot conf 48 | Kir21 spec inactive | KCNQ2 W236L MoA inactive
O=c1cc(-c2ccccc2)nc2c(-c3ccccc3)c(C(F)(F)F)[nH]n12	KCNQ2 pot 23 | Kir21 confirm inactive | HEK293 Tl flux 366% | CHO-K1 ctr 6.8 | KCNQ1 sel pot inactive | KCNQ2 pot conf 94 | Kir21 spec inactive | KCNQ2 W236L MoA inactive
O=C(c1ccco1)N1CCCC(c2nc3c(nnn3Cc3cccc(Cl)c3)c(=O)[nH]2)C1 (configuration not stated)	none
Cc1ccc(/C=C/C(=O)NCCc2cccc(Cl)c2)o1	none (no result: KCNQ2 pot)
CC1CCN(C(=O)CCC(=O)N2CC(C)Oc3ccccc32)CC1 (configuration not stated)	none (no result: KCNQ2 pot)
CN(CC(=O)Nc1ccccc1C(F)(F)F)C(=O)CN1C(=O)C2CCCCC2C1=O (configuration not stated)	none (no result: KCNQ2 pot)
COc1cc(-c2nc3cnccn3c2Nc2ccccc2)ccc1O	none
CC1(c2nnc(-c3cccc(Cl)c3)o2)CC(c2ccccc2Br)=NO1 (configuration not stated)	none (no result: KCNQ2 pot)
C/C(=N\NC(=O)COc1ccccc1-c1ccccc1)c1ccccn1	none (no result: KCNQ2 pot)
C=CCNc1nc(NCc2ccccc2)c(C#N)c2c1CN(C)CC2	none (no result: KCNQ2 pot) | Kir21 confirm 42% | HEK293 Tl flux inactive
C=CCSc1nc2sc3c(c2c(=O)n1CC)CCc1ccccc1-3	KCNQ2 pot 5.72 | Kir21 confirm inactive | HEK293 Tl flux 194.5% | CHO-K1 ctr inactive | KCNQ1 sel pot inactive | KCNQ2 pot conf 17.6 | Kir21 spec inactive | KCNQ2 W236L MoA 6.7%
CCCCCCCCCCOC(=O)Cn1c(COc2ccc(OC)cc2)[n+](C)c2ccccc21	none | Kir21 confirm inactive | HEK293 Tl flux inactive
Cc1nnc(SCC(=O)Nc2ccccc2C(=O)NC2CC2)s1	none
O=C(/C=C/c1cn(-c2ccccc2)nc1-c1cccnc1)N1CCCCC1	none (no result: KCNQ2 pot)
CC(O)(C#CCN1CCCCC1)c1ccccc1 (configuration not stated)	none
CN(/N=C/c1cc(Br)cc(Br)c1O)c1ccccc1	none (no result: KCNQ2 pot)
CC1CCCC(NC(=O)C2CCN(S(=O)(=O)N3CCCCC3)CC2)C1C (configuration not stated)	none
O=C(Nc1ccccc1Cl)c1cc(S(=O)(=O)N2CCCCC2)ccc1N1CCOCC1	none (no result: KCNQ2 pot)
Cc1ccc(C)c(NC(=S)N(Cc2ccco2)C(C)c2cccs2)c1 (configuration not stated)	none (no result: KCNQ2 pot)
CCOc1cc(N2CCOCC2)c(OCC)cc1NC(=O)CN1C(=O)NC(C)(C2CC2)C1=O (configuration not stated)	none (no result: KCNQ2 pot)
O=C(NC(=S)Nc1nc(-c2ccccc2)cs1)c1ccco1	KCNQ2 pot 5.4 | Kir21 confirm inactive | HEK293 Tl flux inactive | CHO-K1 ctr inactive | KCNQ1 sel pot 81 | KCNQ2 pot conf 1.2 | Kir21 spec inactive | KCNQ2 W236L MoA inactive
O=[N+]([O-])c1ccc(-c2nnc(-c3ccccc3)c(N3CCOCC3)n2)cc1	none (no result: KCNQ2 pot)
CC(=O)Nc1ccc(NC(=O)CC23CC4CC(CC(C4)C2)C3)cc1	none
CC(C)(C)c1ccccc1OCC(=O)Nc1ccccc1C(=O)NCc1cccnc1	none | Kir21 confirm 77.0% | HEK293 Tl flux inactive
CSCCC(NC(=O)c1ccccc1Br)C(=O)NCc1ccc(F)cc1 (configuration not stated)	none
Cn1nc(C(F)(F)F)c(/C=N/OC(=O)c2ccccc2)c1SCc1ccc(Cl)cc1	none (no result: KCNQ2 pot)
CCCCCC/C(C)=C1/SC(=S)NC1=O	KCNQ2 pot 21.6 | Kir21 confirm inactive | HEK293 Tl flux 438.5% | CHO-K1 ctr 6.0 | KCNQ1 sel pot inactive | KCNQ2 pot conf 104.5 | Kir21 spec inactive | KCNQ2 W236L MoA 71.1%
CCOC(=O)Cn1nc(-c2ccccc2)c2ccccc2c1=O	none
S=C(NCC1CCCO1)N1CCN(c2nc(-c3ccc(Cl)cc3)cs2)CC1 (configuration not stated)	none (no result: KCNQ2 pot) | Kir21 confirm inactive | HEK293 Tl flux inactive
Cn1c(SCCC#N)nnc1-c1ccc(F)cc1	none
CCc1nc(N2CCCCC2C(=O)O)c2oc3ccccc3c2n1 (configuration not stated)	none
C=CCSc1cc(C)nc2c(-c3ccccc3)c(C)nn12	none (no result: KCNQ2 pot)
CCCn1c(SCC(=O)N2CCCC(C)C2)nnc1-c1cccnc1 (configuration not stated)	none
CCc1nc(SCC(=O)NC2CCCC2)c2c(=O)n(C)c(=O)n(C)c2n1	none (no result: KCNQ2 pot)
CN(C(=O)c1cccc(C#CC(C)(C)O)c1)C1CCCN(Cc2ccccc2F)C1 (configuration not stated)	none (no result: KCNQ2 pot)
CCc1ccccc1NC(=O)c1cc([N+](=O)[O-])ccc1N1CCOCC1	none
CCOc1ccccc1NC(=O)c1nc(S(=O)(=O)Cc2cccc(C)c2)ncc1Cl	none
